The nature of test [1]: NCI Yeast Anticancer Drug Screen. Data for the rad50 strain (AID 155).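 Note: 0% = growth of vehicle-only cultures of the same strain.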 To be noted: S. cerevisiae rad50 strain growth inhibition, active compounds read high. Put shortly: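 A DNA repair-deficient yeast mutant serves as the test organism; compound-induced growth inhibition is calculated against vehicle-treated cells.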
A short description of test [2]: NCI Yeast Anticancer Drug Screen. Data for the mec2-1 strain (AID 157). To be noted: S. cerevisiae mec2-1 strain, active compounds read high. Put shortly:
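Using mec2-1 yeast: add compound, measure growth, express inhibition versus vehicle-treated cultures.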

The nature of test [3]: NCI Yeast Anticancer Drug Screen. Data for the sgs1 mgt1 strain (AID 161).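 Note: 0% = growth of cultures given vehicle only.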 To be noted: S. cerevisiae sgs1 mgt1 strain, active compounds read high. In short, it runs like this:
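This yeast growth screen uses a strain with defined DNA-repair lesions; compound-treated growth is compared with vehicle-treated growth.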

Test [4] in a line: NCI Yeast Anticancer Drug Screen. Data for the cln2 rad14 strain (AID 165).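 Note: 0% = growth equal to vehicle treated cultures.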 To be noted: S. cerevisiae cln2 rad14 strain, active compounds read high. Put shortly:
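Yeast strain cln2 rad14, bearing defects in cell cycle control and DNA repair, serves as the test system; values reflect growth inhibition compared with vehicle.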

The nature of test [5]: NCI Yeast Anticancer Drug Screen. Data for the bub3 strain (AID 167). To be noted: S. cerevisiae bub3 mutant strain, active compounds read high. Put shortly: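 Inhibition values come from growth of compound-treated mutant yeast normalised to vehicle-treated controls.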
A short description of test [6]: NCI Yeast Anticancer Drug Screen. Data for the mlh1 rad18 strain (AID 175). To be noted: S. cerevisiae mlh1 rad18 strain growth inhibition, active compounds read high. In short, it runs like this:
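Steps: expose repair-defective yeast to compound; measure growth; express inhibition against vehicle-treated controls.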

Setting [7] is: at 5.0 µM (retest, dose inferred, filed as 0.5).
Where [8] appears, read: at 50.0 µM (retest, dose inferred, filed as 5.0).

Structures are written as SMILES. The panel holds about 79,000 compounds, 15% with a hit somewhere; the sample as a whole holds those more often. Unmarked numbers belong to inactive results. Calls of active or inactive are those of the source. Cut-off read from the data, not from the text of the source: active = growth inhibition above about 70%; inactive = the rest.

With `CC(CN(C)C)C(/C=C/c1ccc(Cl)cc1)=N\NC(=O)c1ccccc1` (configuration not stated), the growth inhibition in test [1] (setting [7]) was 3%; in test [1] (setting [8]) it was 15%; in test [1] (at 50.0 µM), 17.6%; in test [2] (setting [7]), 2%; in test [2] (setting [8]), 12%; in test [2] (at 50.0 µM), -4.45%. In addition, the growth inhibition in test [3] (setting [7]) is 1%; in test [3] (setting [8]), -3%; in test [3] (at 50.0 µM), -15.3%; in test [4] (setting [7]), 2%; in test [4] (setting [8]), 6%; in test [4] (at 50.0 µM), -1.65%. The growth inhibition was -3% in test [5] (setting [7]); -10% in test [5] (setting [8]); -11.9% in test [5] (at 50.0 µM); 3% in test [6] (setting [7]); -36% in test [6] (setting [8]); 27.2% in test [6] (at 50.0 µM).

`CCOC(=O)/C(=C\c1cccc(OC)c1)C(C)=O`: the growth inhibition is -5% in test [1] (setting [7]); 90% (active) in test [1] (setting [8]); 90.2% (active) in test [1] (at 50.0 µM); -5% in test [2] (setting [7]); 96% (active) in test [2] (setting [8]); 91.7% (active) in test [2] (at 50.0 µM). Besides, the growth inhibition was -11% in test [3] (setting [7]); 93% (active) in test [3] (setting [8]); 90% (active) in test [3] (at 50.0 µM); -14% in test [4] (setting [7]); 86% (active) in test [4] (setting [8]); 84.3% (active) in test [4] (at 50.0 µM). Besides, the growth inhibition is 23% in test [5] (setting [7]); 95% (active) in test [5] (setting [8]); 88.3% (active) in test [5] (at 50.0 µM); -16% in test [6] (setting [7]); 95% (active) in test [6] (setting [8]); 88.3% (active) in test [6] (at 50.0 µM).

As for `CCn1c(C)cc(=O)n1-c1ccc([N+](=O)[O-])cc1`, the growth inhibition was -160% in test [1] (setting [7]); -148% in test [1] (setting [8]); 51.1% in test [1] (at 50.0 µM); -45% in test [2] (setting [7]); -50% in test [2] (setting [8]); 17.4% in test [2] (at 50.0 µM). For the same molecule, the growth inhibition in test [3] (setting [7]) is -60%; in test [3] (setting [8]), -48%; in test [3] (at 50.0 µM), 25.4%; in test [4] (setting [7]), -64%; in test [4] (setting [8]), -69%; in test [4] (at 50.0 µM), 24%. Besides, the growth inhibition is -71% in test [5] (setting [7]); -78% in test [5] (setting [8]); 50.1% in test [5] (at 50.0 µM); -146% in test [6] (setting [7]); -110% in test [6] (setting [8]); 68.9% in test [6] (at 50.0 µM).

In the case of `CCCCOC(=O)C(=O)/C(=C/N1C(=O)/C(=C/C(C)=C/c2ccccc2)SC1=S)C(=O)C=C(C)C`, the growth inhibition in test [1] (setting [7]) is 0%; in test [1] (setting [8]) it was 8%; in test [1] (at 50.0 µM), 39.7%; in test [2] (setting [7]), -13%; in test [2] (setting [8]), 10%; in test [2] (at 50.0 µM) it was 63.4%. The growth inhibition in test [3] (setting [7]) is -10%; in test [3] (setting [8]) it was 5%; in test [3] (at 50.0 µM), 50.5%; in test [4] (setting [7]), -25%; in test [4] (setting [8]), 11%; in test [4] (at 50.0 µM) it was 46.8%. Moreover, the growth inhibition is -10% in test [5] (setting [7]); 26% in test [5] (setting [8]); 68% in test [5] (at 50.0 µM); 1% in test [6] (setting [7]); 14% in test [6] (setting [8]); 71.1% (active) in test [6] (at 50.0 µM).

Consider `O=C1C=CC(=O)N1c1ccc(-c2ccc(N3C(=O)C=CC3=O)cc2)cc1`, for which the growth inhibition is 41% in test [1] (setting [7]); 68% in test [1] (setting [8]); 48.3% in test [1] (at 50.0 µM); 56% in test [2] (setting [7]); 87% (active) in test [2] (setting [8]); 35.6% in test [2] (at 50.0 µM). Moreover, the growth inhibition is 60% in test [3] (setting [7]); 82% (active) in test [3] (setting [8]); 60.6% in test [3] (at 50.0 µM); 18% in test [4] (setting [7]); 57% in test [4] (setting [8]); 27.1% in test [4] (at 50.0 µM). In addition, the growth inhibition in test [5] (setting [7]) is 33%; in test [5] (setting [8]), 80% (active); in test [5] (at 50.0 µM), 46%; in test [6] (setting [7]), 58%; in test [6] (setting [8]), 79% (active); in test [6] (at 50.0 µM), 57.5%.

`CC(=O)C(C(=N)C#N)C(=O)Nc1ccccc1` (configuration not stated): the growth inhibition in test [1] (setting [7]) was 1%; in test [1] (setting [8]) it was 10%; in test [1] (at 50.0 µM), -6.9%; in test [2] (setting [7]), 2%; in test [2] (setting [8]) it was -12%; in test [2] (at 50.0 µM), -34.5%. The growth inhibition in test [3] (setting [7]) was -8%; in test [3] (setting [8]) it was 7%; in test [3] (at 50.0 µM), -22.7%; in test [4] (setting [7]) it was -14%; in test [4] (setting [8]) it was -2%; in test [4] (at 50.0 µM), 33.6%. The growth inhibition in test [5] (setting [7]) is 6%; in test [5] (setting [8]) it was -2%; in test [5] (at 50.0 µM) it was -44%; in test [6] (setting [7]), 0%; in test [6] (setting [8]) it was 6%; in test [6] (at 50.0 µM) it was -15.2%.

For `Cc1cc(N2C(=O)CSC2=S)c([N+](=O)[O-])cc1C`, the growth inhibition in test [1] (setting [7]) was 23%; in test [1] (setting [8]), 99% (active); in test [1] (at 50.0 µM) it was 99.2% (active); in test [2] (setting [7]), 17%; in test [2] (setting [8]), 100% (active); in test [2] (at 50.0 µM), 99.5% (active). In addition, the growth inhibition in test [3] (setting [7]) is 64%; in test [3] (setting [8]), 99% (active); in test [3] (at 50.0 µM), 99.5% (active); in test [4] (setting [7]), 7%; in test [4] (setting [8]) it was 97% (active); in test [4] (at 50.0 µM), 99.1% (active). In addition, the growth inhibition in test [5] (setting [7]) is 42%; in test [5] (setting [8]), 99% (active); in test [5] (at 50.0 µM), 99.5% (active); in test [6] (setting [7]), 84% (active); in test [6] (setting [8]), 99% (active); in test [6] (at 50.0 µM) it was 99.3% (active).

Take `O=C(/C=C/c1ccccc1Cl)c1ccc(F)cc1`: the growth inhibition was 7% in test [1] (setting [7]); 22% in test [1] (setting [8]); 54.2% in test [1] (at 50.0 µM); -12% in test [2] (setting [7]); 20% in test [2] (setting [8]); 70.4% (active) in test [2] (at 50.0 µM). Besides, the growth inhibition in test [3] (setting [7]) was -1%; in test [3] (setting [8]), -4%; in test [3] (at 50.0 µM) it was 53.8%; in test [4] (setting [7]), 9%; in test [4] (setting [8]), 17%; in test [4] (at 50.0 µM), 34%. For the same molecule, the growth inhibition in test [5] (setting [7]) was 33%; in test [5] (setting [8]), 51%; in test [5] (at 50.0 µM), 78.8% (active); in test [6] (setting [7]) it was 8%; in test [6] (setting [8]), 47%; in test [6] (at 50.0 µM), 29.6%.

In the case of `CCCCCCCCC/C=C1\CCC(CN(C)C)C1=O` (configuration not stated), the growth inhibition is -26% in test [1] (setting [7]); 88% (active) in test [1] (setting [8]); 89.4% (active) in test [1] (at 50.0 µM); -36% in test [2] (setting [7]); 98% (active) in test [2] (setting [8]); 93% (active) in test [2] (at 50.0 µM). The growth inhibition was -28% in test [3] (setting [7]); 91% (active) in test [3] (setting [8]); 90.8% (active) in test [3] (at 50.0 µM); -6% in test [4] (setting [7]); 96% (active) in test [4] (setting [8]); 89.6% (active) in test [4] (at 50.0 µM). In addition, the growth inhibition was -24% in test [5] (setting [7]); 97% (active) in test [5] (setting [8]); 89.5% (active) in test [5] (at 50.0 µM); -27% in test [6] (setting [7]); 97% (active) in test [6] (setting [8]); 88.8% (active) in test [6] (at 50.0 µM).

Values taken from PubChem BioAssay (NCI).
